These results are taken from PubChem BioAssay (Tox21).

Calls of active or inactive are those of the source. Calls come from the whole dose curve; as a rule, active = well fitted curve in the direction sought with a large enough effect in the repeat runs; inconclusive = weak or mixed curves; inactive = flat fitted curve, though single readings scatter.

A short description of this assay: qHTS assay to test for compound auto fluorescence at 460 nm (blue) in HepG2 cell free culture (AID 720685). The following applies: Cell-free culture medium, blue autofluorescence 405/460 nm; series mostly up to 91.3 µM. The source says:
U.S. Tox21 Program National Center for Advancing Translational Sciences [NCATS] NIH Chemical Genomics Center [NCGC] U.S. Environmental Protection Agency [EPA] National Institutes of Environmental Health Sciences [NIEHS] National Toxicology Program [NTP] U.S. Food and Drug Administration [FDA] Tox21 Assay Overview: Compound auto fluorescence often interferes with screening of the compound library against various biological targets and signaling pathways. Some of these compounds may have fluorophoric properties. Such properties may interfere with the assay outputs resulting in false positives and/or negatives. To decrease such complications and ensure the compound activities are relevant in terms of biological response, the Tox21 10K compound library was screened for auto fluorescence. From the fluorophores used as reporter signals in our screening assays, the auto fluorescence equivalencies of compounds against three fluorophores have been evaluated: Triamterene, Fluorescein and Rose Bengal sodium for blue, green and red fluorescence, respectively. The fluorescence intensities were measured using Excitation/Emission wavelengths at 405/460nm, 485/535nm and 540/590nm for blue, green and red labels, respectively. This assay includes the blue fluorescence data.
Tox21 Assay Protocol Summary: 5 uL of culture medium (MEM containing 10% FBS) per well was dispensed into black wall/clear bottom 1536-well plates using a Multidrop Combi Dispenser (ThermoFisher Scientific, Waltham, MA). After 23 nL compound or DMSO vehicle was transferred into assay plate by a pintool work station (Kalypsys, San Diego, CA), fluorescence intensities in the assay plates were measured by an Envision (PerkinElmer, Shelton, CT) plate reader using three labels for measuring blue, green and red fluorescence at […] 460, 535 and 590nm respectively.
In general terms: Quantitative high-throughput screening tests each substance at several concentrations.
For `c1ccc2cc(Nc3ccc(Nc4ccc5ccccc5c4)cc3)ccc2c1`, the result was inactive. For the compound `CCC(C)(O)CCCC(C)C` (stereo not given), the result was inactive. The value for `CCCCOCCOCCOCCO` was “inactive”; that for `CC1=CC2C3CC(C=C3C)C2C1` (stereo not given) was “inactive”.

On to `NNc1ccc(C(=O)O)cc1`, for which the outcome was inactive. `COC(=O)CCC(=O)OC`: the compound was classed as inactive. In the case of `CCC(C)CO` (stereo not given) it was “inactive”; in that of `O=C(COc1ccc(Cl)cc1)N1CCN(Cc2ccc3c(c2)OCO3)CC1`, “inactive”.

As to `CCCCC/C=C/C=C/C=O`, the call was inactive.

For `O=S(=O)(O)c1ccc(O)cc1`, the outcome was inactive.

Turning to `Nc1ncn([C@@H]2O[C@H](CO)[C@@H](O)[C@H]2O)c(=O)n1`, the compound was classed as inactive. In the case of `O=CCc1ccccc1` it was “inactive”; in that of `CC(C)CC(C)(O)C#CC(C)(O)CC(C)C` (stereo not given), “inactive”; in that of `O=C(OCc1ccccc1)c1ccccc1O`, “inactive”. The value for `C=CC(C)(CCC=C(C)C)OC(C)=O` (stereo not given) was “inactive”; that for `CC(CCC(=O)O)(c1ccc(O)cc1)c1ccc(O)cc1` was “inactive”.

As to `CCCCC(CC)COP(=O)(OCC(CC)CCCC)OCC(CC)CCCC` (stereo not given), the outcome was inactive. In the case of `Cc1c(C(N)=O)cc([N+](=O)[O-])cc1[N+](=O)[O-]` it was “inactive”; in that of `CCCc1c(OCCCCc2nn[nH]n2)ccc(C(C)=O)c1O`, “inactive”. The value for `C#C[C@]1(O)CC[C@H]2[C@@H]3CCc4cc(OC)ccc4[C@H]3CC[C@@]21C` was “inactive”; that for `Clc1nc(Cl)c(Cl)c(Cl)c1Cl` was “inactive”. The value for `CC(C)=CCCC(C)CCO` (stereo not given) was “inactive”. On to `O=P(O)(O)O`, for which the call was inactive.

Consider `COC(=O)Nc1nc2ccc(S(=O)c3ccccc3)cc2[nH]1` (stereo not given), for which the result was inactive. For the compound `O=C=Nc1ccc(Cc2ccc(N=C=O)cc2)cc1`, the outcome was inactive. In the case of `c1ccc2c(c1)Oc1ccccc1S2`, the result was inactive.

Consider `COc1cccc2c1C(=O)c1c(O)c3c(c(O)c1C2=O)C[C@@](O)(C(=O)CO)C[C@@H]3O[C@H]1C[C@H](N)[C@H](O)[C@H](C)O1`, for which the compound was called inactive. The value for `O=C(/C=C/c1ccccc1)OCc1ccccc1` was “inactive”. In the case of `C[C@]12CCC(=O)C=C1CC[C@@H]1[C@@H]2C(=O)C[C@@]2(C)[C@H]1CC[C@]2(O)C(=O)CO` it was “inactive”. In the case of `O=C(c1ccc(OCCN2CCCCC2)cc1)c1c(-c2ccc(O)cc2)sc2cc(O)ccc12` it was “inactive”; in that of `O=[N+]([O-])c1ccc2c(c1)Cc1ccccc1-2`, “inactive”.

As to `CC(=O)Oc1ccccc1C(=O)Nc1ncc([N+](=O)[O-])s1`, the outcome was inactive.

On to `c1ccc2sc(SSN3CCOCC3)nc2c1`, for which the compound was called inactive. The value for `CC(C)OC(=O)C(C)(C)Oc1ccc(C(=O)c2ccc(Cl)cc2)cc1` was “inactive”. On to `CC1=CCC(C(C)(C)O)CC1` (stereo not given), for which the outcome was inactive.

As to `OC1CCCCCCCCCCC1`, the call was inactive.

As for `CC(C)OC=O`, the compound was called inactive. With `Cc1ccc2c(n1)Oc1ccc(C(C)C(=O)OCC(=O)N(C)C)cc1C2` (stereo not given), the outcome was inactive. In the case of `O=C(Nc1ccc(Cl)cc1)Nc1ccc(Cl)c(Cl)c1` it was “inactive”; in that of `COC(=O)c1ccccc1`, “inactive”.
